DT40 TDP1 no CPT: qHTS for Inhibitors of human tyrosyl-DNA phosphodiesterase 1 (TDP1): qHTS in cells in absence of CPT; DT40 Tdp1-/- hTDP1 cells, no CPT, ATP luminescence, 48 h; Potency, µM (top dose mostly 46.2 µM), for the others: at the top dose activity change, negative = growth inhibition, hits mostly inhibitors; hit rate 15% among 420,000; AID 686978, 2013; also: potency is read from the fitted curve at half-maximal effect; nearly all actives have a fitted effect of over 55% in size
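Growth of hTDP1-complemented DT40 Tdp1-knockout cells is measured by ATP luminescence after at least 48 hr compound exposure at 37 °C, with DMSO substituting for the 20 nM CPT used in the parallel screen.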
TDP1 cell CPT: DT40-hTDP1 cell growth loss with CPT; chicken DT40 Tdp1-/-;hTDP1 cells + 20 nM CPT, ATP luminescence, 48 h; hit rate 12% among 420,000; Potency, µM (highest dose often 46.2 µM), inactives show at the highest dose activity change, negative = growth inhibition, most hits filed as inhibitors; also: potency is read from the fitted curve at half-maximal effect; nearly all actives have a fitted effect of over 55% in size
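Chicken DT40 Tdp1-/- cells stably complemented with human TDP1 were seeded at 400 cells/well in medium containing 20 nM camptothecin, exposed to pin-transferred compounds, and grown at 37 °C for at least 48 hr. Viability was read as ATP luminescence.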
TDP1 inh: blocks human tyrosyl-DNA phosphodiesterase 1. Potency, µM (highest dose often 130 µM), for inactives: top-dose activity change, negative = inhibition, most hits filed as inhibitors. recombinant TDP1, AlphaScreen DNA substrate cleavage. hit rate 0.28% among 350,000; also: potency is read from the fitted curve at half-maximal effect; nearly all actives have a fitted effect of over 40% in size
Target sequence (Q9NUW8 whole entry, looked up): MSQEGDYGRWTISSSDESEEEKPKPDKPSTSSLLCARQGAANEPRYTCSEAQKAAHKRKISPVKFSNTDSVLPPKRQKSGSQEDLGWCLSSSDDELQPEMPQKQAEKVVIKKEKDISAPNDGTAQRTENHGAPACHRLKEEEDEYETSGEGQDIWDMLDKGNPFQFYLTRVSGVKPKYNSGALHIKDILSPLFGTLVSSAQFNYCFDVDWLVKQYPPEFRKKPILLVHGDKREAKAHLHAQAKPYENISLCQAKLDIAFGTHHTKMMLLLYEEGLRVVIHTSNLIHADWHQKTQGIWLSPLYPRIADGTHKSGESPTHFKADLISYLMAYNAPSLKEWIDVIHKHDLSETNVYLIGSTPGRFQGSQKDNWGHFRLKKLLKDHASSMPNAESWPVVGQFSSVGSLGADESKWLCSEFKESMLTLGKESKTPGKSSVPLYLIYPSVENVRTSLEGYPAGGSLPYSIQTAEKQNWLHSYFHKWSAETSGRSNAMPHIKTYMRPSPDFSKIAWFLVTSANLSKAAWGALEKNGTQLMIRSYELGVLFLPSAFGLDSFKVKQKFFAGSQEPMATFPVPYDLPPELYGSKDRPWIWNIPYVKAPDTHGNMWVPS
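E. coli-derived human Tdp1, 1 nM final. Cpd preinc 15 min RT; substrate 15 nM final, 5 min RT; AS bead mix 10 ug/ml final, 10 min RT. Signal loss = tyrosine-FITC cleavage. No-enzyme wells = max signal.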
Giardia kill: Giardia lamblia killing. activity change, % at 7.66 µM, hits read low. hit rate 0.15% among 340,000. Giardia lamblia trophozoite viability. AID 540267; in the data active = activity change below about -80%; inconclusive = between about -30% and that limit;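 also: parasites exposed to compound for two days anaerobically before the ATP read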
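ATP-content bioluminescence gauges trophozoite survival. Cells (100/well) receive compound and incubate anaerobically for 48 hrs at 37 deg C; detection reagent follows for 15-30 min at room temperature.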
ELG1 DNA repair: ELG1-dependent DNA repair inhibition | HEK293T ELG1-luciferase reporter, luminescence, 16 h; DNA damage induced by 5-fluorouridine | Potency, µM (series often up to 46.1 µM), without a hit: top-dose activity change, negative = inhibition, hits mostly inhibitors | hit rate 2.3% among 330,000; also: potency is read from the fitted curve at half-maximal effect; nearly all actives have a fitted effect of over 55% in size
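Quantitative HTS, concentration-response format. 2,000 cells/well co-treated with 5-fluorouridine and compound, 16 hr in 5% CO2 at 37 °C; ONE-Glo luminescence read after 30 min.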
IL1B secr inh: inhibitors of inflammasome signaling (IL-1 beta secretion); activity change, % at 57.5 µM; AID 743279; hit rate 4.7% among 360,000; THP-1 LPS/ATP IL-1B secretion, AlphaLISA, 16 h; active compounds read low; in the data active = activity change below about -50%; inconclusive = mostly about -30% to -49%
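THP-1 cells pretreated 1 hr with compounds (up to 57.5 uM final), then stimulated with LPS (250 ng/mL final) plus ATP (1.25 mM final); secreted IL-1B measured by AlphaLISA after 16 hr, decreased signal indicating inhibition.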
* = called active by the depositor; [ ] = remark or other dose. Sampled rows, rich in hits. Any-hit rate of the full collection: about 19%. Unless noted, calls follow the shape of the dose curve; as a rule, active = well fitted curve in the direction sought with a large enough effect; inconclusive = small, poorly fitted or top-dose-only effect, or another doubt; inactive = no such curve, though single readings can be large; an effect the other way counts as inactive or inconclusive. % is scaled to controls: 0 for no effect and ±100 for the full control effect.

Results for Cc1ccc(S(=O)(=O)N2CCC(=O)N(CCOCc3cccc(C(F)(F)F)c3)CC2)cc1 ?
DT40 TDP1 no CPT: inconclusive; TDP1 cell CPT: 15µM*; TDP1 inh: 0%; Giardia kill: inconclusive; ELG1 DNA repair: -2%; IL1B secr inh: inconclusive

Results for CCN(CC)c1ccc2c(Cl)c(Br)c(=O)oc2c1 ?
DT40 TDP1 no CPT: 23µM*; TDP1 cell CPT: 18µM*; Giardia kill: -6; ELG1 DNA repair: inconclusive; IL1B secr inh: -100*

What do the screens show for `O=c1[nH]c(=O)n([C@H]2C[C@@H](O)[C@@H](CO)O2)cc1F`?
DT40 TDP1 no CPT: 1.6µM*; TDP1 cell CPT: 5µM*

Results for Cc1cnnn1-c1ccc(C(=O)CCl)cc1 ?
DT40 TDP1 no CPT: 2.6µM*; TDP1 cell CPT: 2.3µM*; TDP1 inh: 0%; Giardia kill: -9; ELG1 DNA repair: -9%; IL1B secr inh: -109*

Results for CC1=NN(C(N)=S)C(=O)C1N=Nc1ccccc1Cl (stereo not given) ?
DT40 TDP1 no CPT: 2.9µM*; TDP1 cell CPT: 5.8µM*; Giardia kill: inconclusive; ELG1 DNA repair: inconclusive; IL1B secr inh: -7

How did Cc1cc(C)nc(NNC2=CC(=[N+]3CCCCC3)CC(C)(C)C2)n1 do in these assays?
DT40 TDP1 no CPT: 15µM*; TDP1 cell CPT: -25%; TDP1 inh: -5%; Giardia kill: -11; ELG1 DNA repair: -3%; IL1B secr inh: 1

What do the screens show for `CCOC(=O)C1(Cc2ccc(Cl)cc2)CCN(C(=O)c2cscn2)CC1`?
DT40 TDP1 no CPT: inconclusive; TDP1 cell CPT: -27%; TDP1 inh: 0%; Giardia kill: 2; ELG1 DNA repair: 10%; IL1B secr inh: -9

What do the screens show for `COc1ccc(N2CCN(C(=O)c3ccc(CNc4c(N5CCOCC5)c(=O)c4=O)cc3)CC2)cc1`?
DT40 TDP1 no CPT: -22%; TDP1 cell CPT: 10%; Giardia kill: 2; ELG1 DNA repair: -4%; IL1B secr inh: 15

Results for CCOc1ccc(/C=N/n2c(-c3ccccc3)n[nH]c2=S)cc1 ?
DT40 TDP1 no CPT: inconclusive; TDP1 cell CPT: inconclusive; Giardia kill: -9; ELG1 DNA repair: -2%; IL1B secr inh: inconclusive

How did Cn1c(=O)c2cc(NC(=O)CCc3cccnc3)ccc2n1Cc1cccc(C(F)(F)F)c1 do in these assays?
DT40 TDP1 no CPT: 18µM*; TDP1 cell CPT: inconclusive; IL1B secr inh: 19

Results for CCC(C)NC(=O)COC(=O)c1ccc(Cl)cc1O (stereo not given) ?
DT40 TDP1 no CPT: -1%; TDP1 cell CPT: 0%; TDP1 inh: 8%; Giardia kill: 20; ELG1 DNA repair: 2%; IL1B secr inh: -12

How did COc1ccc(-n2cc(CNCCCn3ccnc3)c(-c3cccc(F)c3)n2)cc1 do in these assays?
DT40 TDP1 no CPT: -21%; TDP1 cell CPT: inconclusive; TDP1 inh: 2%; Giardia kill: 23; ELG1 DNA repair: -3%; IL1B secr inh: inconclusive

Results for O=C1CCC(C(=O)N2CCOCC2)CN1Cc1ccc(Cl)cc1 (stereo not given) ?
DT40 TDP1 no CPT: -2%; TDP1 cell CPT: 11%; TDP1 inh: 2%[56.1 µM]; Giardia kill: -14; ELG1 DNA repair: 8%; IL1B secr inh: 0

How did Cc1ccc2c(C)nc(/N=C(\N)NC(=O)N3c4ccccc4Sc4ccccc43)nc2c1 do in these assays?
DT40 TDP1 no CPT: 21µM*; TDP1 cell CPT: inconclusive; TDP1 inh: -3%; Giardia kill: -9; ELG1 DNA repair: 6%; IL1B secr inh: -15

How did COc1cc(-c2nnc(CSc3nc4ccccc4s3)o2)cc(OC)c1OC do in these assays?
TDP1 inh: -1%; ELG1 DNA repair: 12µM*

What do the screens show for `CCCCn1c(N)c(N(C)C(=O)C2CC(=O)N(Cc3ccco3)C2)c(=O)[nH]c1=O` (stereo not given)?
DT40 TDP1 no CPT: -6%; TDP1 cell CPT: -8%; TDP1 inh: -3%; Giardia kill: -1; ELG1 DNA repair: inconclusive; IL1B secr inh: 9

How did C#CC[N+](C)(C)CC#Cc1ccc(Cl)cc1 do in these assays?
DT40 TDP1 no CPT: -29%; TDP1 cell CPT: -11%; TDP1 inh: -2%; Giardia kill: inconclusive; ELG1 DNA repair: 15%; IL1B secr inh: -67*

How did Cc1cccn2c(=O)c(C=C(C#N)C#N)c(N3CCN(c4cccc(Cl)c4)CC3)nc12 do in these assays?
DT40 TDP1 no CPT: inconclusive; TDP1 cell CPT: -20%; Giardia kill: -8; ELG1 DNA repair: inconclusive; IL1B secr inh: -75*

Results for CC(=O)Nc1ccc(S(=O)(=O)N(C)CC(=O)OCC(=O)N2CCCCCC2)cc1 ?
DT40 TDP1 no CPT: 1%; TDP1 cell CPT: -3%; TDP1 inh: 3%; Giardia kill: -11; ELG1 DNA repair: 7%; IL1B secr inh: 17

Results for CN(C(=O)COC(=O)c1nc(Cl)c(Cl)c(Cl)c1Cl)C1CCS(=O)(=O)C1 (stereo not given) ?
DT40 TDP1 no CPT: 21µM*; TDP1 cell CPT: 21µM*; TDP1 inh: 6%; Giardia kill: -7; ELG1 DNA repair: inconclusive; IL1B secr inh: -99*

What do the screens show for `CCN1C(=NCCOC)N[C@@H](c2cccc(C(F)(F)F)c2)C(C(=O)OC)=C1C`?
DT40 TDP1 no CPT: 18µM*; TDP1 cell CPT: 21µM*; TDP1 inh: 0%; Giardia kill: -16; ELG1 DNA repair: 16%; IL1B secr inh: inconclusive

How did Cc1ccccc1C(=O)OCc1cc(=O)n2nc(C(C)C)sc2n1 do in these assays?
DT40 TDP1 no CPT: -23%; TDP1 cell CPT: 3%; TDP1 inh: 10%

Results for NS(=O)(=O)c1ccc(Cc2ncc(C(F)(F)F)cc2Cl)s1 ?
DT40 TDP1 no CPT: inconclusive; TDP1 cell CPT: inconclusive; TDP1 inh: 5%; Giardia kill: -5; ELG1 DNA repair: -7%; IL1B secr inh: -15

Results for O=C(Nc1ccc(Oc2ccccc2)cc1)c1ccc(F)c(S(=O)(=O)N2CCN(c3ccccc3F)CC2)c1 ?
DT40 TDP1 no CPT: 4.6µM*; TDP1 cell CPT: 5.8µM*; TDP1 inh: 8%

What do the screens show for `CCCCCn1c(NCc2ccccc2OC)nc2ccccc21`?
DT40 TDP1 no CPT: 21µM*; TDP1 cell CPT: inconclusive; TDP1 inh: -2%

How did Cc1ccc(CNC(=O)c2ccc(-n3c(C)cc4c3CCCC4)cc2)cc1 do in these assays?
DT40 TDP1 no CPT: inconclusive; TDP1 cell CPT: inconclusive; TDP1 inh: 1%

How did Cc1cc(C)nc(N/N=C2/CCCC/C2=C\c2ccccc2)n1 do in these assays?
DT40 TDP1 no CPT: 1.2µM*; TDP1 cell CPT: 2.1µM*; TDP1 inh: 8%; Giardia kill: 16; ELG1 DNA repair: 2.3µM*; IL1B secr inh: inconclusive

What do the screens show for `O=S(=O)(c1ccc2c(c1)OCCO2)N1CCN(c2nc(-c3cccs3)nc3ccccc23)CC1`?
DT40 TDP1 no CPT: inconclusive; TDP1 cell CPT: inconclusive; TDP1 inh: 1%; Giardia kill: inconclusive

Screening results deposited in PubChem BioAssay by National Center for Advancing Translational Sciences (NCATS).
